Results reported in PubChem BioAssay.
Records with an inconclusive call do not appear. The source made the active and inactive calls.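 Rule for the calls, unless noted: active = RAM network inhibition above 8.4% in each of two replicates, 3 SD over the compound average; inconclusive = above 8.4% inhibition in only one replicate; inactive = 8.4% inhibition or less in each replicate.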

Assays:
[1] = S. cerevisiae growth inhibition in permissive medium (OD615), pilot counter-assay for S. cerevisiae lifespan shortening project, permissive growth control (AID 705;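 active = growth inhibition above 25% in both replicates, a cutoff set 3 SD above the mean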); conditions: OD615, 24 h, at 10 µM, stronger effect = higher value
[2] = S. cerevisiae growth inhibition in restrictive medium, OD615, pilot screen, restrictive growth control, yeast lifespan reduction project (AID 706;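 active = growth inhibition above a set limit, 3 SD over mean compound inhibition, in both replicates, cut at about 43% in these data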;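 note: modified DeaD lifespan yeast strain shifted to restrictive glucose medium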); conditions: OD615, 48 h, at 10 µM, stronger effect = higher value
[3] = doxorubicin toxicity protection in MRP-1 cells – H69AR cells, CellTiter-Glo, duplicate, MRP-1 activator project, pilot screen (AID 807;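 active = viability increase at or above a cutoff of the median across tested compounds plus 3 SD, cut at about 8.5% in these data, passing the limit was not always enough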;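 note: compound pretreatment 18-22 h then 72 h combined with doxorubicin; 0% = doxorubicin alone and 100% = vehicle without doxorubicin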); conditions: H69AR viability with doxorubicin, CellTiter-Glo luminescence; at 10 µM; stronger effect = higher value
[4] = viability of HCT116 without oncogenic beta-catenin – human colon tumor cells, pilot screen (AID 823;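 active = cell viability at or below a set limit in both duplicate runs, the limit being the all-compound median minus 4 SD, cut at about 23% in these data, passing the limit was not always enough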;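 note: 0% = wells killed by 20 µM Hyamine and 100% = untreated DMSO cell wells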); conditions: HCT116 beta-catenin knockout viability, CellTiter-Glo, 60 h; at 10 µM; stronger effect = lower value
[5] = viability of PTEN-null HCT116 cells – cell-based, HCT116 clonal line, CellTiter-Glo, pilot screen (AID 824;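 active = viability at or below 27.92% in each of two runs, the all-compound median minus 4 SD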;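 note: 0% = 20 µM Hyamine control and 100% = vehicle cell control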); conditions: HCT116 PTEN-deleted viability, 60 h, at 10 µM, stronger effect = lower value
[6] = RAM pathway blockade in budding yeast – dse1pr::URA3 reporter, 5-FOA selection, pilot screen (AID 869;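 active = inhibition over a set limit, the all-compound mean plus 3 SD, in both replicate runs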;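 note: 0% = DMSO wells with no growth and 100% = 10 µM 1-NA-PP1 with full growth; RAM network block rescues cells from 5-FOA so hits raise OD615 growth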); conditions: S. cerevisiae dse1pr::URA3 5-FOA growth, OD615, 2 d, at 10 µM, stronger effect = higher value
[7] = RAM signaling pathway blockade in yeast – S. cerevisiae, Pdr1DBD-CYC8 efflux-inhibited sensitized strain, primary screen (AID 1298);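 note: 0% = DMSO untreated cells without growth and 100% = 10 µM 1-NA-PP1 full growth; higher means more yeast growth rescued from 5-FOA killing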; conditions: S. cerevisiae cbk1-as DSE1-URA3 strain, 5-FOA growth OD615, 2 d; at 50 µM; stronger effect = higher value
[8] = biological target: Pantothenate synthetase (Mycobacterium tuberculosis (strain ATCC 25618 / H37Rv)) (UniProt P9WIL5); experiment: Coupled enzyme confirmation of inhibitors against recombinant Mtb PanC (AID 375; call rule not given here;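 note: 0% = full reaction with vehicle and 100% = no enzyme background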); conditions: coupled enzyme assay; at 10 µM, stronger effect = higher value
Chain of Pantothenate synthetase (Mycobacterium tuberculosis (strain ATCC 25618 / H37Rv)) (P9WIL5 whole entry, looked up): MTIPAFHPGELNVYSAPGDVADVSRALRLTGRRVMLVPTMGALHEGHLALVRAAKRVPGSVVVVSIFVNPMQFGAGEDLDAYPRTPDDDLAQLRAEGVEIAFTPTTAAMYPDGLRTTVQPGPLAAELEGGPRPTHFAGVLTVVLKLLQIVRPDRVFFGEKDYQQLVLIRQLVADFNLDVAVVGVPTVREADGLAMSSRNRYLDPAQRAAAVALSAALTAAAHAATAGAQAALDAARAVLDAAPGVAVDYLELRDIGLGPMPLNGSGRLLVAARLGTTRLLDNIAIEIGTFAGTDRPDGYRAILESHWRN

[9] = Her2 expression decrease, cell viability multiplex – SKBR3 breast tumor cells, AlphaScreen, ATP viability, primary screen (AID 461;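 active = Her2 level under about 52% in both replicate screens, with viability over 70% of control, limit read from the data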;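 for Her2 level: lower value means less Her2 protein in the cells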;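 for viability: percent of carrier control wells set as 100% viability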); conditions: SKBR3 Her2 protein level, 18-24 h, measured here: SKBR3 viability, ATP luminescence, at 10 µM
[10] = biological target: Receptor tyrosine-protein kinase erbB-2 (Homo sapiens) (UniProt P04626); experiment: as above; conditions: 18-24 h, at 10 µM, stronger effect = lower value
Chain of Receptor tyrosine-protein kinase erbB-2 (Homo sapiens) (P04626 whole entry, looked up): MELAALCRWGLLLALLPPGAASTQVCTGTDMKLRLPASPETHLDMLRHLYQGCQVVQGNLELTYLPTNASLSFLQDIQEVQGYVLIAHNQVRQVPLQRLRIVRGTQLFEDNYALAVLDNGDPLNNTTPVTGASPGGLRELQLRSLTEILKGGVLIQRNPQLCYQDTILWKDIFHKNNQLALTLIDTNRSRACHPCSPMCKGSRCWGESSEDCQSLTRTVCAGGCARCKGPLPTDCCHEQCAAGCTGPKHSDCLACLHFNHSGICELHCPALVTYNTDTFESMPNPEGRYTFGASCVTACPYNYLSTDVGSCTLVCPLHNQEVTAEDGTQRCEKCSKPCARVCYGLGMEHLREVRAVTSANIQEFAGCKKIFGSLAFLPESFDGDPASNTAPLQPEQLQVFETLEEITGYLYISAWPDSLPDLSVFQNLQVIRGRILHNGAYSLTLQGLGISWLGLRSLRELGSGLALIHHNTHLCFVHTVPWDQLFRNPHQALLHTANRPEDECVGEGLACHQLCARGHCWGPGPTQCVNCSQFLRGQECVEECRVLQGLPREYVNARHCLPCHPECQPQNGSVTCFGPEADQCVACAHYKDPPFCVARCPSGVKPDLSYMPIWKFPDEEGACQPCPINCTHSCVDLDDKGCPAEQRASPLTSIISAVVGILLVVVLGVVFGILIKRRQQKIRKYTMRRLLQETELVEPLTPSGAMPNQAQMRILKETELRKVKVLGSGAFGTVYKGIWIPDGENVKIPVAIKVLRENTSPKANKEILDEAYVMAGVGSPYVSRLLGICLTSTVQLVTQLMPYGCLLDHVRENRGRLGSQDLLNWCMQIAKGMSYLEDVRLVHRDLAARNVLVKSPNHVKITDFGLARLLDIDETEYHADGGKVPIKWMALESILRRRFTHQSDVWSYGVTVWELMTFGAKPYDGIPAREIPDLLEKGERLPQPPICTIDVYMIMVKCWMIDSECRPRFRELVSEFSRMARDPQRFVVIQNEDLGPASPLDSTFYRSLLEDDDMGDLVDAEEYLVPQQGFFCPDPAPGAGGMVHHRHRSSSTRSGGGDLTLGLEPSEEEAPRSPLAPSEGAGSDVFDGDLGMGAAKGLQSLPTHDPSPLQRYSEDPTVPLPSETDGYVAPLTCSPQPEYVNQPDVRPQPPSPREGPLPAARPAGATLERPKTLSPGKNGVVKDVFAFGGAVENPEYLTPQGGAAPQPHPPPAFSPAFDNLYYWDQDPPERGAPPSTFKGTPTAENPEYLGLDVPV

[11] = reduced viability of SK-BR-3 breast cancer cells – cell-based, 24 h, human, pilot screen (AID 572;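 active = viability at or below 10% of carrier control in both of two separate runs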;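 note: compound exposure lasted between 18 and 24 h rather than exactly 24 h; 100% = carrier-treated control wells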); conditions: SK-BR-3 viability, CellTiter-Glo luminescence, at 10 µM, stronger effect = lower value
[12] = HUVEC growth inhibition – cell-based, human, primary screen (AID 575;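 active = viability at or below 30% in both replicate assays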;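 note: 100% = median of untreated cell wells with 0.1% DMSO on each plate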); conditions: HUVEC proliferation, CellTiter-Glo luminescence, 72 h; at 10 µM; stronger effect = lower value
[13] = H69AR cell proliferation blockers – human, duplicate replicates, primary screen (AID 580;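 active = viability at or under a set limit in both replicates, limit being median viability minus 3 SD, cut at about 48% in these data, passing the limit was not always enough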;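 note: 100% = mean luminescence of untreated wells and 0% = no signal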); conditions: H69AR lung tumor cells viability, ATP luminescence, 72 h; at 10 µM; stronger effect = lower value
[14] = MRP1 drug-resistance reversers in H69AR cells – cell-based, doxorubicin co-treatment, pilot screen (AID 601;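 active = viability loss from added drug above about 55%, and viability with drug at most 40%, in both replicates, limit read from the data, passing the limit was not always enough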); conditions: CellTiter-Glo, 72 h, at 10 µM; for differential viability (reversal): stronger effect = higher value
[15] = yeast transport mutant growth inhibition pilot in 384-well plates, post-Golgi transport modulator project (AID 636; in the data active = inhibition above about 31%); conditions: absorbance 615 nm, about 18 h, stronger effect = higher value
[16] = growth suppression of yeast trafficking mutant, preliminary HTS, modulators of trafficking downstream of Golgi apparatus project, 1536-format plate, OD 615 nm (AID 637; in the data active = inhibition above about 30%); conditions: yeast transport mutant growth, absorbance 615 nm, 18 h; stronger effect = higher value
[17] = H69AR cells + 2 uM doxorubicin, measured here: viability with 2 uM doxorubicin, stronger effect = lower value
[18] = H69AR cells, compound alone cytotoxicity

O=C(O)C1CN2CCC1CC2 (stereo unspecified)
inactive: growth inhibition [1] -6.59% | growth inhibition [2] 5.84% | viability increase [3] -0.31% | viability [4] 96.2% | viability [5] 93.3% | inhibition [6] 0.99% | RAM network inhibition [7] -0.77%

COC(=NC1CCCC1)C(O)c1c[nH]c2ccccc12 (stereo unspecified)
108%: viability [14, 18]
106%: viability [14, 17]
inactive: inhibition [8] 0% | Her2 level [10] 103% | viability [11] 101% | viability [12] 102% | viability [13] 108% | differential viability (reversal) ([14]; H69AR cells + 2 uM doxorubicin) 1.98% | inhibition [15] -0.82% | inhibition [16] -4.44% | growth inhibition [1] -12.2% | growth inhibition [2] -12.5% | viability increase [3] -4.16% | viability [5] 81.2% | inhibition [6] 0.825% | RAM network inhibition [7] 0.62%
101%: viability [9]

O=c1c2ccccc2nc(-c2ccco2)n1-c1ccccn1
inactive: growth inhibition [1] -12.2% | growth inhibition [2] -7.09% | viability increase [3] -0.82% | viability [4] 107% | viability [5] 95.2% | inhibition [6] 1.16% | RAM network inhibition [7] 3.37%

COc1ccc(OC)c(N2C(=O)NC(=O)C(CCc3ccncc3)(CCc3ccncc3)C2=O)c1
inactive: inhibition [8] 0% | Her2 level [10] 112% | viability [11] 105% | viability [12] 91% | viability [13] 82.8% | differential viability (reversal) ([14]; H69AR cells + 2 uM doxorubicin) -8.92% | inhibition [15] 0.79% | inhibition [16] 11.3% | growth inhibition [1] -15.9% | growth inhibition [2] -9.8% | viability increase [3] -1.85% | viability [4] 94.8% | viability [5] 94.2% | inhibition [6] 2.2% | RAM network inhibition [7] 0.12%
82.8%: viability [14, 18]
91.7%: viability [14, 17]
105%: viability [9]

CCCCNC(=O)c1c(N)n(CCCOC)c2nc3ccccc3nc12
89%: viability [9]
inactive: inhibition [8] 0% | Her2 level [10] 82% | viability [11] 89% | viability [12] 71.8% | differential viability (reversal) ([14]; H69AR cells + 2 uM doxorubicin) -25.4% | inhibition [15] 1.1% | inhibition [16] 5.24% | growth inhibition [1] 1.92% | growth inhibition [2] -1.88% | viability increase [3] -6.16% | viability [4] 68.5% | viability [5] 67.8% | inhibition [6] 0.37% | RAM network inhibition [7] -3.2%
54%: viability [14, 18]
79.4%: viability [14, 17]
